Screens deposited in PubChem BioAssay by The Scripps Research Institute Molecular Screening Center.
GPR151 activ – activates the human receptor GPR151; PathHunter beta-arrestin GPR151 cells, luminescence; Q8TDV0; activation, % at 11.2 µM; actives 1% (n = 650,000); in the data active means activation above about 4.9%;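 further: 0% = median of compound wells and 100% = cells with positive control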
TEAD-YAP block – TEAD-YAP interaction inhibition | HEK-TIYL cells, TEAD-Gal4/YAP UAS-luciferase luminescence | AID 1259422 | inhibition, % at 9.12 µM | actives 1.4% (n = 640,000); in the data active means inhibition above about 32%;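 further: 0% = median of test compound wells and 100% = reference inhibitor wells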
MITF inh – blocks human microphthalmia-associated transcription factor; O75030; AlphaScreen MITF homodimerization, bead proximity signal; inhibition, % at 2.6 µM; actives 0.91% (n = 650,000); in the data active means inhibition above about 50%;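 further: 0% = vehicle wells with protein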
Target sequence (O75030 whole entry, looked up): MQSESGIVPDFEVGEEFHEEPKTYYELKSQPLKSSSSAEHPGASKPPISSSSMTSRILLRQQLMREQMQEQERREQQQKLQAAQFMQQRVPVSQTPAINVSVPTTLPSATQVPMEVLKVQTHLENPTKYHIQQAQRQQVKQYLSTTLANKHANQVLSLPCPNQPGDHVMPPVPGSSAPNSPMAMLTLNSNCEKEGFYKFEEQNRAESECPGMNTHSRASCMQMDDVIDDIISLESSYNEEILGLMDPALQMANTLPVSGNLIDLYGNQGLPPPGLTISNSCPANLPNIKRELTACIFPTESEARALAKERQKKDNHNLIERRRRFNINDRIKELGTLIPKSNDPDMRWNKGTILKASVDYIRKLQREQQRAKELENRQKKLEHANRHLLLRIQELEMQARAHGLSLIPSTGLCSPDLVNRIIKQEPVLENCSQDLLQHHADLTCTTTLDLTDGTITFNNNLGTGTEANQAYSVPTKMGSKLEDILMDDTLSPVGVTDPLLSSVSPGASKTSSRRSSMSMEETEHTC
FBW7 act – activators of human E3 ligase FBW7 | AlphaScreen FBW7–phospho-cyclin E peptide binding, activator screen | normalized activity (activation), % at 26.1 µM | actives 0.13% (n = 650,000) | AID 1259310; in the data active means normalized activity above about 1.9%;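 further: purified mutant Fbw7 with reduced substrate affinity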
MITF confirm – human MITF inhibition, confirmation; inhibition, % at 2.6 µM; AID 1259372; AlphaScreen MITF homodimerization, biotin/His-MITF beads; actives 16% (n = 4,700); shares compounds with MITF inh;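 active means inhibition above a cutoff derived from the DMSO control wells, cut at about 28% in these data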;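 further: 0% = MITF dimer wells with DMSO only; inhibitors lower the bead chemiluminescence by keeping MITF from dimerizing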
AlphaScreen DR – optically interferes with AlphaScreen signal in dose response. IC50, µM. actives 6% (n = 480). AlphaScreen optical interference counterscreen, cell-free. shares compounds with MITF inh. AID 1259373; call rule not given here
AlphaScreen intf2 – counter-screen: compounds optically interfering with AlphaScreen; inhibition, % at 2.6 µM; shares compounds with MITF inh; AID 1259376; actives 7.6% (n = 4,700); LysRS AlphaScreen counterscreen, signal interference, triplicate;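 active means inhibition above a cutoff derived from the DMSO control wells, cut at about 30% in these data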
The depositor's hits bear a star; . = not tested or not shown. Sampled rows, rich in hits. Any-hit rate of the full collection: about 3.4%.

SMILES | GPR151 activ | TEAD-YAP block | MITF inh | FBW7 act | MITF confirm | AlphaScreen intf2 | others
c1ccc(COc2ccc(OCCN3CCCC3)cc2)cc1 | -0.1 | -20.8 | 6.4 | -0.1 | . | .
COC1(OC)N=C(N)C2(C#N)C(c3cccc(C)c3)C12C#N (centres undefined) | 0.2 | 1.9 | 52.0* | -0.1 | 8.1 | -1.8
COCCOC(=O)C1=C(C)NC2=C(C(=O)CC(C)(C)C2)C1c1ccc(Cl)cc1 (centres undefined) | 0.8 | 8.0 | -15.8 | -0.1 | . | .
CCN(Cc1ccccc1)C1CCN(Cc2ccccn2)CC1 | -1.2 | 3.5 | 58.6* | -0.1 | -9.9 | -0.3
COc1ccccc1C(=O)Nc1ncc(Cc2ccccc2)s1 | -0.6 | -36.0 | 26.8 | 1.5 | . | .
N#Cc1ccc(CSCC(=O)NN=C2CCCC2)cc1 | 1.4 | -0.3 | 51.4* | 0.2 | -8.7 | -0.8
O=C(COc1ccccc1F)OCCN1CCCC1 | -0.9 | -7.6 | 56.9* | 0.5 | 5.5 | 5.7
O=C(O)c1ccc(S(=O)(=O)c2ccc(C(=O)O)cc2)cc1 | -1.4 | -7.1 | -1.4 | 0.4 | . | .
Cc1ccccc1N(CC(=O)NCc1ccncc1)S(C)(=O)=O | 0.1 | -0.9 | 12.2 | -0.1 | . | .
COc1cc(Nc2nc(Nc3ccccn3)nc3c2ncn3-c2ccsc2)cc(OC)c1OC | 1.6 | 31.1 | 7.0 | 0.1 | . | .
O=[N+]([O-])c1ccccc1CN1CCN(Cc2c[nH]c3ccccc23)CC1 | -1.0 | 10.7 | 61.5* | 0.1 | 5.7 | -8.5
COc1cc(/C=C2\C(=O)ON=C2c2ccccc2)cc(OC)c1OC | -0.3 | -7.4 | 12.5 | 0.0 | . | .
CCc1ccc(CN2CCN(C3CCCCC3)CC2)cc1 | -0.4 | 0.0 | 62.2* | -0.1 | -0.8 | -0.9
CCOC(=O)C1CCCCN1CCCc1ccccc1 (centres undefined) | -0.8 | -7.0 | -8.1 | 0.1 | . | .
CN(C)CC(C)(C)CNC(=S)NCc1ccc2c(c1)OCO2 | 1.2 | 9.5 | 53.9* | -0.3 | -0.5 | -1.8
NNC(=O)/C(=C/c1ccc2c(c1)OCO2)NC(=O)c1ccccc1Cl | 0.8 | -1.8 | 6.0 | 0.0 | . | .
CN1CCN(CCCCN2C(=O)c3ccccc3C2=O)CC1 | 0.1 | 1.9 | 86.6* | 0.1 | 11.7 | -0.1
COC(=O)c1ccc2c(c1)C(=O)/C(=C/c1cc(OC)c(OC)c(OC)c1)O2 | 1.0 | -7.9 | 4.6 | 0.1 | . | .
NC(=S)N/N=C/c1ccccc1OC(=O)c1cc([N+](=O)[O-])cc([N+](=O)[O-])c1 | -1.4 | 2.7 | 59.4* | -0.1 | 29.8* | 53.2*
CN(C)/C=C/C=C/C(=O)c1cccc(C(=O)/C=C/C=C/N(C)C)c1O | 1.0 | -8.4 | 56.4* | -0.1 | 79.0* | -10.9 | AlphaScreen DR=>6.48
C[C@H]1NC(=O)[C@H]2CN(C(=O)NCc3ccccc3)CCN2C1=O | 4.8 | 15.5 | 80.7* | 0.6 | 64.7* | -4.8 | AlphaScreen DR=>6.48
C1=CC2CC1CC2CN1CCN(C2CCCC2)CC1 (centres undefined) | -0.1 | 0.6 | 66.5* | -0.1 | -17.7 | -3.6
COc1ccc(C(=O)Nc2ncc(Cc3cc(Cl)ccc3Cl)s2)cc1OC | -0.6 | -3.2 | 67.6* | 0.8 | -6.1 | 0.8
Cc1ccc(-c2nc3cc(Cl)ccc3c(=O)o2)cc1C | -1.9 | -46.9 | -8.4 | 0.1 | . | .
c1ccc(COc2ccccc2OCCNCCN2CCOCC2)cc1 | -1.1 | 6.4 | 65.6* | -0.1 | -5.7 | 11.2
SMILES | GPR151 activ | TEAD-YAP block | MITF inh | FBW7 act | MITF confirm | AlphaScreen intf2 | others
CC(C(=O)Nc1ccc(C#N)cc1)N1CCN(S(=O)(=O)c2ccccc2F)CC1 (centres undefined) | 0.2 | -0.9 | 84.7* | 0.0 | 10.8 | 5.2
O=C(c1cccc2ccccc12)N1CCN(Cc2nc3ccccc3[nH]2)CC1 | 2.2 | 10.2 | 58.8* | -0.5 | -2.1 | 13.2
COCCNCCCOc1ccc(C(C)(C)c2ccccc2)cc1 | -1.1 | 10.2 | 84.9* | 0.2 | 1.9 | 7.2
CCCCOC(=O)C1=C(C)N(C)C(=O)NC1c1ccc(Cl)cc1 (centres undefined) | 0.1 | 10.8 | 0.7 | -0.1 | . | .
Cc1cc(C)n(CCCNCC(O)COCc2cccs2)n1 (centres undefined) | 1.2 | 10.5 | 78.9* | 0.1 | 11.7 | 13.9
O=C(C1CCNCC1)N1CCc2ccccc2C1 | 0.1 | -8.3 | 60.4* | -0.1 | 4.2 | 12.3
CC1CCCC(N2CCN(Cc3ccccn3)CC2)C1 (centres undefined) | -0.5 | -4.8 | 72.4* | 0.1 | 4.7 | 16.1
c1ccc(-c2nc3ccccc3s2)cc1 | -2.4 | -36.5 | 8.4 | 0.1 | . | .
OC1CCN(c2cc(-c3ccccc3)nc(-c3cccnc3)n2)CC1 | -1.4 | 7.5 | 12.2 | 0.4 | . | .
CC(=O)n1c2c(c3ccccc31)OC(N)=C(C#N)C2c1cccc([N+](=O)[O-])c1 (centres undefined) | 0.2 | 9.3 | 57.8* | 0.0 | 7.3 | 14.0
CC(C)[C@@H]1NC(=O)[C@H]2CN(C(=O)NCc3ccccc3)CCN2C1=O | -0.9 | 11.2 | 80.5* | 0.2 | 70.1* | -7.5 | AlphaScreen DR=>6.48
COc1ccc2cc3c(N)nn(C(=O)c4cccc(Cl)c4)c3nc2c1 | -1.7 | -2.1 | -1.7 | -0.2 | . | .
Cc1cccc(C(=O)NC(C)c2n[nH]c(=S)n2C)c1 (centres undefined) | 0.6 | 5.4 | 2.4 | 0.0 | . | .
CCN1CCN(CCOc2ccc(I)cc2)CC1 | -0.3 | 0.4 | 63.8* | 0.1 | 12.6 | 15.8
CCOc1ccc(NC(=O)CC(C)=O)cc1 | 0.8 | 4.0 | 7.9 | 0.1 | . | .
COc1cc(CN2CCN(Cc3ccccc3)CC2)cc(OC)c1O | -1.8 | 3.6 | 79.2* | -0.1 | -35.3 | -0.3
COc1ccnc(Cn2nc3c4c(C)c(C)sc4nc(C(C)C)n3c2=O)c1OC | -0.1 | -7.3 | -12.3 | -0.2 | . | .
Cc1ccc(CN2CCN(C3CCCCCC3)CC2)cc1 | -0.9 | 3.1 | 68.8* | 0.2 | 11.1 | 22.7
Brc1cccc(OCCCn2ccnc2)c1 | -0.4 | 3.9 | 65.0* | 0.0 | 2.5 | -0.1
CN1CCN(c2oc(-c3ccccc3F)nc2C#N)CC1 | 0.4 | -5.2 | 7.3 | -0.1 | . | .
COc1cc(/C=C2/NC(=O)N(Cc3ccccc3F)C2=O)cc(Cl)c1OC | 0.6 | -2.6 | 7.7 | 0.1 | . | .
CC(=O)c1ccc(NC2=C(N3CCOCC3)C(=O)c3ccccc3C2=O)cc1 | -0.2 | 0.2 | 3.1 | -0.4 | . | .
Cc1ccc(C2CC(=O)C=C(NCCc3ccccc3)C2)cc1 (centres undefined) | -0.1 | -7.0 | 14.1 | 0.1 | . | .
O=C(CSc1ccc(F)cc1)N1CC(c2nc3ccccc3[nH]2)C1 | 0.0 | 4.5 | 60.4* | -0.4 | 5.6 | 14.3
CCOCCn1c(=O)c2c(nc3n(-c4cc(C)cc(C)c4)c(C)c(C)n23)n(C)c1=O | -0.9 | -4.2 | -4.5 | 1.4 | . | .
CCOC(=O)c1ccc(OCc2ccc(OC)c([N+](=O)[O-])c2)cc1 | -1.1 | 13.0 | 6.9 | 0.8 | . | .
O=C(O)CCc1nn2c3ccccc3n(CCN3CCCCC3)c2nc1=O | 1.7 | -2.6 | 15.8 | 0.8 | . | .
O=C(Nc1ccccc1Sc1ncnc2sc3c(c12)CCCC3)c1ccco1 | 0.8 | 7.4 | 5.1 | 0.0 | . | .
COCCN1Cc2cccc(C(=O)Nc3cccc(C(C)=O)c3)c2C1=O | 0.4 | 6.5 | 17.8 | 0.2 | . | .
